A short description of assay [1]: Quantitative High-Throughput drug screen in 47 multiple myeloma cell lines against the NCATS MIPE library collection: KHM11_PLB cell viability assay (AID 1918962). Also: nearly all actives have a fitted effect of over 35% in size. A digest of the protocol: (§1)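 CellTiter-Glo luminescence (ATP) after 48 h compound exposure, 37C/5% CO2; 500 cells/well; MIPE 4.0 approved/investigational drugs pinned in; DMSO = 100%, media only = 0% viability.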

Assay [2] in a line: Quantitative High-Throughput drug screen in 47 multiple myeloma cell lines against the NCATS MIPE library collection: JIM1_ECACC cell viability assay (AID 1918964). A digest of the protocol:
(§2)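 CellTiter-Glo ATP luminescence gave viability after 48 h compound treatment at 37C of 500 multiple myeloma cells per well. Normalisation used DMSO-only wells as 100% and media-only wells as 0% viability; primary qHTS of approved and investigational drugs.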

Assay [3] is described as follows: Quantitative High-Throughput drug screen in 47 multiple myeloma cell lines against the NCATS MIPE library collection: INA6_PLB cell viability assay (AID 1918965; also: nearly all actives have a fitted effect of over 55% in size). The gist of the method: (§3)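 Myeloma cells (500 per well) were exposed to MIPE 4.0 compounds by pin transfer and incubated 48 hours at 37C, 5% CO2. Viability was read as ATP by CellTiter-Glo luminescence, normalised to DMSO (100%) and media-only (0%) wells.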

A short description of assay [4]: Quantitative High-Throughput drug screen in 47 multiple myeloma cell lines against the NCATS MIPE library collection: JJN3_DSMZ cell viability assay (AID 1918966; also: nearly all actives have a fitted effect of over 50% in size). The gist of the method: as §2
Assay [5] can be described thus: Quantitative High-Throughput drug screen in 47 multiple myeloma cell lines against the NCATS MIPE library collection: Karpas25_ECACC cell viability assay (AID 1918968; also: nearly all actives have a fitted effect of over 35% in size). The gist of the method: as §2
Assay [6] can be described thus: Quantitative High-Throughput drug screen in 47 multiple myeloma cell lines against the NCATS MIPE library collection: KMS27_JCRB cell viability assay (AID 1918970). Also: nearly all actives have a fitted effect of over 30% in size. A digest of the protocol: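 Luminescent ATP read-out (CellTiter-Glo, 5 min at room temperature) after 48 h compound exposure of 500 KMS27_JCRB cells per well; DMSO wells define full viability and media-only wells zero.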

A short description of assay [7]: Quantitative High-Throughput drug screen in 47 multiple myeloma cell lines against the NCATS MIPE library collection: KMS12BM_JCRB cell viability assay (AID 1918971). Also: nearly all actives have a fitted effect of over 35% in size. A digest of the protocol:
(§4)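 Inhibition of cell viability is measured here. Each line was plated at 500 cells per well, treated with MIPE 4.0 drugs, kept 48 hours at 37C, then assayed for ATP content by CellTiter-Glo luminescence.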

Assay [8] is described as follows: Quantitative High-Throughput drug screen in 47 multiple myeloma cell lines against the NCATS MIPE library collection: KMS12PE_JCRB cell viability assay (AID 1918972). Also: nearly all actives have a fitted effect of over 30% in size. A digest of the protocol: as §3
Assay [9] in a line: Quantitative High-Throughput drug screen in 47 multiple myeloma cell lines against the NCATS MIPE library collection: KMS20_JCRB cell viability assay (AID 1918973). Also: nearly all actives have a fitted effect of over 45% in size. The gist of the method: as §2
Assay [10] can be described thus: Quantitative High-Throughput drug screen in 47 multiple myeloma cell lines against the NCATS MIPE library collection: MMM1_PLB cell viability assay (AID 1918976). Also: nearly all actives have a fitted effect of over 35% in size. A digest of the protocol: (§5)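 Myeloma cells (500/well) treated with MIPE 4.0 compounds for 48 h at 37 °C, 5% CO2. Viability read as ATP via CellTiter-Glo luminescence after 5 min at RT; DMSO-only wells = 100%, media-only = 0% viability.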

Assay [11] can be described thus: Quantitative High-Throughput drug screen in 47 multiple myeloma cell lines against the NCATS MIPE library collection: MOLP8_DSMZ cell viability assay (AID 1918977). Also: nearly all actives have a fitted effect of over 45% in size. A digest of the protocol:
as §5

Assay [12] in a line: Quantitative High-Throughput drug screen in 47 multiple myeloma cell lines against the NCATS MIPE library collection: MM1S_ATCC cell viability assay (AID 1918980). Also: nearly all actives have a fitted effect of over 45% in size. The gist of the method:
as §5

Assay [13] can be described thus: Quantitative High-Throughput drug screen in 47 multiple myeloma cell lines against the NCATS MIPE library collection: MM1R_ATCC cell viability assay (AID 1918981). Also: nearly all actives have a fitted effect of over 35% in size. A digest of the protocol:
as §5

Assay [14] in a line: Quantitative High-Throughput drug screen in 47 multiple myeloma cell lines against the NCATS MIPE library collection: KMS26_JCRB cell viability assay (AID 1918975). Also: nearly all actives have a fitted effect of over 45% in size. The gist of the method: as §4
Assay [15] is described as follows: Quantitative High-Throughput drug screen in 47 multiple myeloma cell lines against the NCATS MIPE library collection: NCIH929_DSMZ cell viability assay (AID 1918978). Also: nearly all actives have a fitted effect of over 35% in size. A digest of the protocol:
as §5

The nature of assay [16]: Quantitative High-Throughput drug screen in 47 multiple myeloma cell lines against the NCATS MIPE library collection: LP1_DSMZ cell viability assay (AID 1918982). Also: nearly all actives have a fitted effect of over 35% in size. A digest of the protocol: as §5
The nature of assay [17]: Quantitative High-Throughput drug screen in 47 multiple myeloma cell lines against the NCATS MIPE library collection: JIM3_ECACC cell viability assay (AID 1918963; also: nearly all actives have a fitted effect of over 35% in size). A digest of the protocol: as §1
Assay [18] in a line: Quantitative High-Throughput drug screen in 47 multiple myeloma cell lines against the NCATS MIPE library collection: H1112_PLB cell viability assay (AID 1918967; also: nearly all actives have a fitted effect of over 30% in size). The gist of the method:
as §2

A short description of assay [19]: Quantitative High-Throughput drug screen in 47 multiple myeloma cell lines against the NCATS MIPE library collection: OCIMY1_PLB cell viability assay (AID 1918979). Also: nearly all actives have a fitted effect of over 35% in size. A digest of the protocol:
as §5

A short description of assay [20]: Quantitative High-Throughput drug screen in 47 multiple myeloma cell lines against the NCATS MIPE library collection: KMS21BM_JCRB cell viability assay (AID 1918974). To be noted: ATP luminescence, 48 h; viability: at 45.8 µM (top of the series). A digest of the protocol: as §2

Results filed as inconclusive are left out. Active and inactive are the calls of the source. Calls follow the shape of the dose curve; as a rule, active = well fitted curve in the direction sought with a large enough effect; inconclusive = small, poorly fitted or top-dose-only effect, or another doubt; inactive = no such curve, though single readings can be large; an effect the other way counts as inactive or inconclusive.
Potency is read from the fitted curve at half-maximal effect.

As for `N=C(N)c1ccc(OCCCCCOc2ccc(C(=N)N)cc2)cc1`, the Potency in assay [1] was 3.32 µM (active); in assay [3], 3.72 µM (active); in [4] it was 16.6 µM (active); in assay [5] it was 2.96 µM (active); in assay [7] it was 5.9 µM (active); in [8] it was 5.9 µM (active). Besides, the Potency is 10.5 µM (active) in assay [9]; 14.8 µM (active) in [10]; 5.26 µM (active) in assay [11]; 16.6 µM (active) in assay [12]; 18.7 µM (active) in assay [13]. The Potency result in [2] and in assay [6] was “inactive” each time.

Consider `COc1ccccc1OCC(O)COC(N)=O` (stereo not given), for which the Potency entry in assay [1], in assay [2], in assay [3], in assay [5], in assay [6] and in assay [7] was “inactive” throughout. Further, the Potency entry in [8], in [14], in assay [11], in [15] and in assay [16] was “inactive” throughout.

As to `Cc1onc(-c2ccccc2Cl)c1C(=O)N[C@@H]1C(=O)N2[C@@H]1SC(C)(C)[C@@H]2C(=O)O`, the Potency result in assay [1], in assay [17], in [18], in [5], in assay [6] and in assay [7] was “inactive” throughout. For the same compound, the Potency result in [8], in assay [10], in [15], in [19] and in assay [16] was “inactive” in each case. Moreover, the Potency in assay [12] is 14.8 µM (active).

With `O[C@@H](CNC[C@H](O)[C@H]1CCc2cc(F)ccc2O1)[C@@H]1CCc2cc(F)ccc2O1`, the Potency in assay [1] was 26.4 µM (active); in assay [17], 23.5 µM (active); in assay [3], 20.9 µM (active); in assay [18], 29.6 µM (active); in [7], 23.5 µM (active); in [8], 14.8 µM (active). Also, the Potency in assay [20] was 23.5 µM (active); in assay [14], 26.4 µM (active); in assay [10], 23.5 µM (active); in assay [15] it was 23.5 µM (active); in assay [12], 20.9 µM (active); in [13], 26.4 µM (active).

Take `CNCC[C@H](Oc1cccc2ccccc12)c1cccs1`: the Potency in assay [1] is 5.26 µM (active); in assay [3], 7.43 µM (active); in assay [18], 2.35 µM (active); in [6] it was 23.5 µM (active); in [7] it was 18.7 µM (active); in assay [10], 29.6 µM (active). Moreover, the Potency in [11] was 18.7 µM (active); in assay [15] it was 1.87 µM (active); in assay [19], 18.7 µM (active); in [12] it was 2.35 µM (active); in assay [13], 14.8 µM (active); in [16], 18.7 µM (active).

With `CN(C)c1ccc(C(=C2C=CC(=[N+](C)C)C=C2)c2ccc(N(C)C)cc2)cc1`, the Potency in assay [1] was 0.0166 µM (active); in assay [2], 0.105 µM (active); in assay [3], 0.0093 µM (active); in assay [4], 0.0187 µM (active); in assay [5], 0.0118 µM (active); in [7] it was 0.0662 µM (active). In addition, the Potency is 0.0093 µM (active) in assay [8]; 0.132 µM (active) in [10]; 0.0526 µM (active) in assay [11]; 0.0264 µM (active) in assay [15]; 2.09 µM (active) in assay [19]; 0.105 µM (active) in assay [12]. In addition, the Potency in assay [13] is 0.132 µM (active); in assay [16], 0.418 µM (active).

Turning to `COc1c(N2CCNC(C)C2)c(F)cc2c(=O)c(C(=O)O)cn(C3CC3)c12` (stereo not given), the Potency entry in [1], in [4], in assay [5], in [6], in [8] and in assay [11] was “inactive” in each case. Besides, the Potency entry in [19], in assay [12] and in [16] was “inactive” in each case.

In the case of `Cc1cccc(Nc2ccncc2S(=O)(=O)NC(=O)NC(C)C)c1`, the Potency entry in assay [1], in assay [2], in assay [18], in assay [5], in assay [6] and in assay [8] was “inactive” each time. Moreover, the Potency result in assay [15], in assay [12] and in assay [16] was “inactive” throughout. For the same compound, the results for the Potency in [4], in [7] and in [10] were 20.9 µM (active), 16.6 µM (active) and 20.9 µM (active), respectively.

For the origin of these results see PubChem BioAssay (NCATS).
